This note sets out measurements from PubChem BioAssay (NCATS).

Each structure is given as a SMILES string. Records with an inconclusive call do not appear. Where a call stands in place of a potency, no number is given. Active and inactive are the calls of the source. Calls come from the whole dose curve; as a rule, active = well fitted inhibition curve with a large enough effect in the signal ratio, with a control signal flat (not every such curve was filed as active); inconclusive = small, poorly fitted or top-dose-only effect, or effect the other way, or a change in a side signal; inactive = no such curve, though single readings can be large or run the other way; the % refers to the signal ratio.

Chain of Peroxisome proliferator-activated receptor delta (Homo sapiens) (Q03181 whole entry, looked up): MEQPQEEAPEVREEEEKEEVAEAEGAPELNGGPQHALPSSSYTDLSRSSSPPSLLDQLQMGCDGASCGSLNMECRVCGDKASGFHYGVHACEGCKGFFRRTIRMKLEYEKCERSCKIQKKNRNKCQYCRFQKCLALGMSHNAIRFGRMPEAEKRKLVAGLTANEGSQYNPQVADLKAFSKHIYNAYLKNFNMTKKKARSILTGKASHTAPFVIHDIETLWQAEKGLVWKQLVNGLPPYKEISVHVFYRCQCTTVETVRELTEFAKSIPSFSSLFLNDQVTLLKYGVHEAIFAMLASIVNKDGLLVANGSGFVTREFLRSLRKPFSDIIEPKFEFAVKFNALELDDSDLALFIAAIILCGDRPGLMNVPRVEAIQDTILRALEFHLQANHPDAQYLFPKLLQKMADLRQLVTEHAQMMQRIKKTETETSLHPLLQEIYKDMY

The target of this test is Peroxisome proliferator-activated receptor delta (Homo sapiens) (UniProt Q03181). Put plainly: qHTS assay for small molecule antagonists of peroxisome proliferator-activated receptor delta signaling (AID 588535). The note with it: HEK293T PPARd-UAS-bla, beta-lactamase FRET ratio, 18 h; series mostly up to 76.7 µM. From the text:
NIH Chemical Genomics Center [NCGC] U.S. Environmental Protection Agency [EPA] National Institutes of Environmental Health Sciences [NIEHS] National Toxicology Program [NTP] NCGC Assay Overview The Peroxisome proliferator-activated receptors (PPARs) are lipid-activated transcription factors of the nuclear receptor superfamily with three distinct subtypes namely PPAR alpha, PPAR delta (also called PPAR beta) and PPAR gamma. All these subtypes heterodimerizes with Retinoid X receptor (RXR) and have different physiological functions. […] This role of PPAR delta implicates the potential use of its ligands in the treatment of metabolic disorders.
NCGC Assay Protocol Summary Using a beta-lactamase reporter-gene under control Peroxisome Proliferator-Activated Receptor delta (PPAR-delta) response element, a cell-based assay [GeneBLAzer (PPAR-delta-UAS-bla assay developed by Invitrogen] was used to measure PPAR-delta ligands signaling. GeneBLAzer PPAR-delta-UAS-bla HEK293T cells were used with assay medium containing 2% charcoal/dextran FBS. The assay was performed in clear bottom black Greiner 1536-well plates. Library compounds were measured for their ability to inhibit the reporter gene activity. Compounds were screened in a titration series in 1536-well format. The fluorescence intensity (405 nm excitation, 460/530 nm emission) was measured using an EnVision plate reader. […] Concentration-response titration points for each compound were fitted to the Hill equation yielding concentrations of half-maximal inhibition (IC50) and maximal response (efficacy) values. qHTS protocol for PPAR-delta beta-lactamase assay in antagonist mode [Step] [Parameter] [Value] [Description] 1. Reagent; 5 uL; 4000 cells/well 2. Incubation; 37 C for 5 hrs 3. Compounds; 23 nL; 0.59 nM to 92 uM 4. […] Incubation; 37 C for 18 hrs 7. Detection reagent; 1 uL of CCF4-dye 8. Incubation; RT for 2 hrs 9. Detection; Fluorescence; Envision plate reader
Take `CNc1ccccc1`: the Potency result was “inactive”.

With `Cc1cc(C(=O)O)ccc1[N+](=O)[O-]`, the Potency result is “inactive”.

Take `NCCCCCCN`: the Potency result was “inactive”.

As for `Cc1c(N)cccc1N`, the Potency result was “inactive”.

Turning to `Cc1cc(C)c(N)cc1C`, the Potency entry is “inactive”.

As to `CC(C)(C)c1ccc(OCC2CO2)cc1` (stereo not given), the Potency result is “inactive”.

Turning to `Cc1ccc(C)c(O)c1`, the Potency entry was “inactive”.

Take `O=C1CCC(=O)O1`: the Potency result is “inactive”.

As to `CCCCCNCCCCC`, the Potency entry is “inactive”.

In the case of `Cc1ccc(C#N)cc1`, the Potency entry was “inactive”.

`CC/C=C/C#N`: the Potency entry was “inactive”.

Regarding `CC(=O)c1cccc([N+](=O)[O-])c1`, the Potency entry was “inactive”.

Consider `CC(=O)c1ccc([N+](=O)[O-])cc1`, for which the Potency entry was “inactive”.

In the case of `Fc1ccccc1`, the Potency entry was “inactive”.

Take `O=C1C=CCCC1`: the Potency entry was “inactive”.

For `CSCCC=O`, the Potency result is “inactive”.

Take `CCCCOCCOCCSC#N`: the Potency result is “inactive”.

For the compound `Cc1ccc(C)c(N)c1`, the Potency entry was “inactive”.

For `Cc1c(C(=O)O)cccc1[N+](=O)[O-]`, the Potency entry was “inactive”.

Take `O=[N+]([O-])c1c(Cl)cc(Cl)cc1Cl`: the Potency result was “inactive”.

With `CC(=O)OC(C)C`, the Potency result was “inactive”.

With `CCOCCOCC`, the Potency entry is “inactive”.

Take `Cc1cccc2cccnc12`: the Potency result was “inactive”.

As for `CCCC(Cl)CCCC(Cl)CCC(Cl)CCC(Cl)CCC(Cl)CCCC(Cl)CCC` (stereo not given), the Potency entry was “inactive”.

In the case of `CCCCC(CC)C(=O)O` (stereo not given), the Potency entry is “inactive”.

Turning to `CC(=O)c1ccccc1[N+](=O)[O-]`, the Potency entry was “inactive”.

Take `CC(O)CC(C)O` (stereo not given): the Potency entry is “inactive”.

As for `N#Cc1ccccc1`, the Potency result was “inactive”.

As for `CCCCC(=O)N(C)C`, the Potency result was “inactive”.

`COC(=O)CCC(=O)OC`: the Potency result was “inactive”.

In the case of `Cc1ccccc1C(N)=O`, the Potency entry was “inactive”.

As for `O=C(O)CNC(=O)c1ccc(CO)o1`, the Potency entry was “inactive”.

For the compound `Cc1cccc(C)c1O`, the Potency result was “inactive”.

In the case of `O=C1OC(=O)c2cc([N+](=O)[O-])ccc21`, the Potency result is “inactive”.

For `O=[N+]([O-])c1cccc(Cl)c1`, the Potency entry was “inactive”.

On to `C=CC(=O)NC(C)C`, for which the Potency result was “inactive”.

`CCC(C)(C)C(=O)O`: the Potency result was “inactive”.

As to `COC(=O)c1ccccc1`, the Potency result is “inactive”.

As to `C/C(C=O)=C/c1ccccc1`, the Potency entry is “inactive”.

`CCOCC(=O)O`: the Potency entry is “inactive”.
